Sampled rows, rich in hits. Any-hit rate of the full collection: about 0.59%.
Rv3671c inh – inhibitors of M. tuberculosis serine protease Rv3671c | inhibition, % at 5.96 µM | AID 2606 | actives 0.048% (n = 320,000);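 further: extracellular domain of Rv3671c used as enzyme; 0% = enzyme with DMSO and 100% = no enzyme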
Target sequence (P9WHR9 whole entry, looked up, the tested form may be a part): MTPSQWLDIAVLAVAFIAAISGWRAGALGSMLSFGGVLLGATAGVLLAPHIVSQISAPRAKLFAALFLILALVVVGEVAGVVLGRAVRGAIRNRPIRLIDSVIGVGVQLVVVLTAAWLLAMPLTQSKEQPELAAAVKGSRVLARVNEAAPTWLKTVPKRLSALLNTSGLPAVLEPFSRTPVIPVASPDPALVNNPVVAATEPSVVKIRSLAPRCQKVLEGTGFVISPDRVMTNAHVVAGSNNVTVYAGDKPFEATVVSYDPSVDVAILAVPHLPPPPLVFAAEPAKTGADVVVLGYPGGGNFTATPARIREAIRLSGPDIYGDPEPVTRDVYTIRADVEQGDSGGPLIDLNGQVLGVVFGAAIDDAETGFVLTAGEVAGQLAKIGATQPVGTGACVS
UGM FP inh – blocks M. tuberculosis UGM enzyme; P9WIQ1; purified UGM, fluorescence polarization probe displacement; inhibition, % at 10 µM; actives 0.06% (n = 320,000); AID 504406; in the data active means inhibition above about 10%, passing the limit was not always enough
Mtb betalactam – beta-lactam sensitization of Mtb H37Rv. actives 0.27% (n = 330,000). AID 434955. M. tuberculosis H37Rv growth with meropenem, percent inhibition. inhibition, % at 25 µM; call rule not given here;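 further: growth measured after seven days incubation then overnight dye step; 0% = bacteria only wells and 100% = bacteria with antibiotic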
DUSP3 inh – inhibitors of human VHR1 phosphatase (DUSP3). P51452. recombinant VHR phosphatase, pNPP absorbance. inhibition, % at 13.3 µM. actives 0.52% (n = 290,000). AID 1654; in the data active means inhibition above about 50%
Mtb hypoxia inh – inhibitors of hypoxia-regulated fluorescent reporter in Mycobacterium tuberculosis | fluorescence inhibition, % (test concentration not listed) | M. tuberculosis hypoxia-regulated fluorescent reporter, fluorescence | actives 0.1% (n = 300,000); in the data active means fluorescence inhibition mostly above about 23%, no sharp cut-off; inactive means mostly below about 17%
Rv3671c cf – confirmation of M. tuberculosis Rv3671c protease inhibitors; actives 40% (n = 140); shares compounds with Rv3671c inh; inhibition, % at 5.96 µM; AID 2761
DNA intercalat – counter-screen: DNA intercalators; shares compounds with UGM FP inh; actives 60% (n = 35); acridine orange-DNA binding, fluorescence polarization; AC50, µM;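 active means fitted AC50 no greater than ten times the top concentration tested, cut at about 17 µM in these data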
* marks the source's active call; other numbers are inactive results; ? = inconclusive; / = not tested or not shown. Unless noted, no stated cut-off is given here; in the data, active means inhibition above about 38%; inactive means the rest.

SMILES | Rv3671c inh | UGM FP inh | Mtb betalactam | DUSP3 inh | Mtb hypoxia inh | Rv3671c cf | others
Cc1cccc(OCCC(=O)Nc2ccc(C)c(S(=O)(=O)N3CCOCC3)c2)c1 | -1 | 3 | -1 | / | / | /
CC1(C)Cc2c(sc(NC(=O)c3ccc4c(c3)OCCO4)c2C(N)=O)C(C)(C)N1 | 11 | -4 | -20 | 23 | 13 | /
CC1CCN(S(=O)(=O)c2ccc3c(c2)c(=O)c(C(=O)NCc2ccco2)cn3C)CC1 | -15 | -1 | -11 | -14 | / | /
CCN(C(=S)NC(=O)C1CC1)c1ccccc1 | -11 | 1 | -15 | 18 | 17 | /
COc1ccc(C2C=C(c3ccccc3)Nc3nc(CCCO)nn32)cc1 (stereo unspecified) | -5 | -1 | -5 | -4 | 8 | /
O=C1c2ccccc2-c2onc3ccc(NCCCn4ccnc4)c1c23 | 131* | 83* | 31 | -16 | 9 | 135* | DNA intercalat=2.5*
CCCCN(CCCC)S(=O)(=O)c1ccc(SCC(=O)OCC)c([N+](=O)[O-])c1 | 3 | 0 | 4 | 19 | 5 | /
CN(C)/C=C1\C=C2C(=O)c3ccccc3N2C1=O | 12 | 103* | -7 | 10 | / | / | DNA intercalat=0.46*
NS(=O)(=O)c1ccc(CCNC(=O)C2CCC(CNS(=O)(=O)c3ccc(Br)s3)CC2)cc1 (stereo unspecified) | -13 | 0 | -12 | 8 | -7 | /
CC(=O)c1ccc(N2CCN(C(=O)Cc3n[nH]c(=O)c4ccccc34)CC2)cc1 | -5 | 1 | -18 | -16 | -4 | /
CCOc1ccccc1NC(=O)NC1(C(=O)NCC2CCCO2)CCCCC1 (stereo unspecified) | -6 | -3 | 3 | 48 | 8 | /
CCCC(=O)Nc1c2c(nn1-c1cccc(C)c1C)CS(=O)(=O)C2 | -7 | -5 | 8 | 13 | 0 | /
C=CCNC(=S)N1CCN(C2CCCCC2)CC1 | 40* | 1 | -3 | 21 | 13 | -1
CCC1(c2ccc(F)cc2)NC(=O)N(CC(=O)NCC(=O)Nc2cccc(C)c2C)C1=O (stereo unspecified) | 1 | 1 | -4 | / | 6 | /
CC(C)CSC1=NSC2=NC(=O)/C(=C\c3coc4ccccc4c3=O)C(=N)N12 | -17 | -12 | 0 | 10 | 13 | / | DNA intercalat=17*
Cc1cc(C)c2nc(C(F)(F)F)nc(NCCCN3CCCC3=O)c2c1 | 0 | 0 | 3 | 17 | -8 | / | DNA intercalat=>35
CCOC(=O)C1=C(NC(=S)NC(=O)c2ccccc2)c2ccccc2CC1C(C)C (stereo unspecified) | 55* | -6 | -3 | 3 | / | -12
NNC(=O)c1cc2ccccc2cc1O | 37* | 2 | -5 | 0 | 4 | -5
CNc1ccc2c3c(cccc13)C(=O)N(C)C2=O | 77* | ? | 5 | -14 | / | 69*
CCc1nc2sc3c(c2c(=O)n1N)CC(C)(C)OC3 | 13 | 1 | 6 | 2 | 4 | /
CC(=O)Nc1cccc(N)c1 | -4 | 1 | -3 | / | 0 | / | DNA intercalat=>35
CN(CCc1ccccc1)C(=O)c1ccc(NC(=O)Cc2ccc(NC(=O)C3CCN(C(=O)C4CCCC4)CC3)cc2)cc1 | / | / | / | / | -7 | /
COCCCNC(=S)N1CCCN(c2nc3cc(C)c(C)cc3cc2C#N)CC1 | -7 | -1 | 10 | 16 | 25 | /
O=C(Nc1cccc([N+](=O)[O-])c1)C1CC(=O)N(Cc2ccccc2)C1 (stereo unspecified) | -9 | 4 | -7 | 8 | 13 | /
O=C(NCc1cccs1)c1cccc(Nc2nc3ccc(Br)cc3[nH]2)c1 | 43* | 0 | -9 | 7 | 8 | 37*
SMILES | Rv3671c inh | UGM FP inh | Mtb betalactam | DUSP3 inh | Mtb hypoxia inh | Rv3671c cf | others
CCC(=O)c1ccc(OC(=O)Cc2ccc(OC)cc2)cc1 | 51* | 1 | 4 | 30 | 6 | 55*
COc1cccc2c1C(=O)c1c(O)c3c(c(O)c1C2=O)CC(O)(C(=O)CO)CC3OC1CC(N)C(O)C(C)O1 (stereo unspecified) | / | / | / | / | / | / | DNA intercalat=6.8*
CCN1/C(=C/C=C/c2oc3ccc(-c4ccccc4)cc3[n+]2CC)Oc2ccc(-c3ccccc3)cc21 | 60* | ? | 95 | 6 | -194 | -16
O=C(Nc1ccc(S(=O)(=O)Nc2nccs2)cc1)c1nn(-c2ccccc2)ccc1=O | -3 | -2 | 12 | 39 | 16 | /
CC(C)(C)C(=O)Nc1ccc(NC(=O)c2ccco2)nc1 | -4 | -2 | 3 | 26 | / | /
CCN(c1ccccc1)S(=O)(=O)c1ccc(N2CCN(c3ccc(OC)cc3)CC2)nc1 | 102* | 1 | -10 | / | 1 | -6
C=CCn1cc(/C=N/Nc2nc3ccccc3[nH]2)c2ccccc21 | 40* | 0 | 91 | -6 | / | 68*
C/C=C/c1ccc2c(c1)O[C@@H](CN(C)C(=O)Nc1cc(F)ccc1F)[C@H](C)CN([C@@H](C)CO)S2(=O)=O | / | / | / | / | / | / | DNA intercalat=>35
COc1ccc2noc3c2c1C(=O)c1ccccc1-3 | 6 | 84* | 64 | / | / | / | DNA intercalat=3.1*
Cc1nn(-c2cccc(Cl)c2)nc1C(=O)O | -1 | -2 | -6 | 9 | 10 | /
Cc1ccc(-c2n[nH]c(=O)c3ccccc23)cc1S(=O)(=O)NCCN1CCOCC1 | 5 | 1 | -13 | 13 | 11 | /
C[C@@H]1CC[C@]2(C(=O)O[C@@H]3O[C@H](CO)[C@@H](O)[C@H](O)[C@H]3O)CC[C@]3(C)C(=CCC4[C@@]5(C)C[C@@H](O)[C@H](O)[C@@](C)(C(=O)O[C@@H]6[C@H](O)C[C@@]7(C)C(CC[C@]8(C)C7CC=C7[C@H]9[C@](C(=O)O[C@@H]%10O[C@H](CO)[C@@H](O)[C@H](O)[C@H]%10O)(CC[C@@H](C)[C@@]9(C)O)CC[C@]78C)[C@@]6(CO)C(=O)O)C5CC[C@]43C)[C@@H]2[C@]1(C)O (stereo partly specified) | -8 | 0 | -1 | / | 0 | /

Screening data as filed in PubChem BioAssay.
